A selection: hits, their analogues and other compounds. The true share with any hit is near 6%.
D1 PAM: enhances dopamine response at the human D1 receptor; HEK293 TREx D1 cells, calcium flux, dopamine EC20 potentiation; AID 504651; potentiation, % at 10 µM; 360,000 tested, 0.036% active; P21728; in the data active means potentiation above about 30%
Target sequence (P21728 whole entry, looked up): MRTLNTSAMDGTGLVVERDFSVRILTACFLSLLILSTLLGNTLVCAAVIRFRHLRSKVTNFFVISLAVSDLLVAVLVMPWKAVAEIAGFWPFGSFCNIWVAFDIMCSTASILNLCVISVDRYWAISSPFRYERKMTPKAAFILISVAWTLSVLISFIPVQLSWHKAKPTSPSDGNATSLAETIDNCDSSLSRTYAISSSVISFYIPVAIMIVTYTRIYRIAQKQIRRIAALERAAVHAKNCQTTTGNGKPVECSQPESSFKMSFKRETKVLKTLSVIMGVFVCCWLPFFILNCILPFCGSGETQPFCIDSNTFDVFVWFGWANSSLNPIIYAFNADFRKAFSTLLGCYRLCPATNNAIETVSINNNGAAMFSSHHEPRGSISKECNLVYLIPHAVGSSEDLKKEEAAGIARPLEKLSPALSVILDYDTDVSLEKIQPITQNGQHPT
D1 antagonist: antagonists of human D1 dopamine receptor; P21728; HEK293 TREx D1 cells, calcium flux, dopamine EC80; stronger effect = lower value; activity change, negative = inhibition, % at 10 µM; 360,000 tested, 3.2% active; in the data active means activity change below about -30%
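Tetracycline-induced HEK293 T-REx cells with force-coupled D1 receptor were loaded with a no-wash calcium dye. Compound was added after a 10 s baseline and read kinetically for 180 s; EC80 dopamine was then added and calcium flux followed another 180 s.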
D3 ag: D3 dopamine receptor (human) agonism; P35462; D3R DiscoveRx beta-arrestin cells, luminescence, 90 min; max activation, %; 410,000 tested, 0.58% active; AID 652048; in the data active means max activation above about 30%
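Agonist mode: compounds and dopamine controls were applied to plated cells for 90 min at 37 degrees C after an overnight attachment at 1500 cells/well. Luminescent read-out followed 30 - 60 minutes at room temperature with DiscoveRx detection reagent.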
D1 ag: agonists of human D1 dopamine receptor; HEK293 T-REx D1 cells, calcium flux, agonist mode; activation, % at 2 µM; 360,000 tested, 1% active; AID 504660; in the data active means activation above about 30%
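Tetracycline-induced HEK293 TREx D1 cells, force-coupled to calcium signalling, were dye-loaded with a no-wash calcium kit. Compound was pin-added after a 10 s baseline. Fluorescence was read kinetically at 1 cycle/s for 180 s, with calcium rises flagged as agonism.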
DRD3 antagonist: D3 dopamine receptor (human) antagonism; P35462; D3R cells, DiscoveRx beta-arrestin luminescence, antagonist mode; stronger effect = lower value; max response, negative = inhibition, %; 360,000 tested, 2.5% active; in the data active means max response below about -50%; inconclusive means no clear call, values can overlap the other calls
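Cells expressing the human receptor were seeded at 1500 cells/well, incubated overnight at 37 degrees C in 5% CO2, then exposed to library compounds with dopamine controls for 90 minutes at 37 degrees C before luminescent detection.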
Of the large screens only hits and unclear results are named; the others gave an inactive call.

CCCC1=C(C(=O)OCC)C(c2ccc(OC)c(C)c2OC)C(C#N)=C(N)O1 (centres undefined)	D1 ag 56
CCOC(=O)c1ccc(NC(=O)COc2ccccc2CNC2CCCC2)cc1	D1 antagonist -36.2
O=C(NC1CCCc2ccccc21)c1cn2ccccc2n1 (centres undefined)	none
COc1ccc(C(=O)c2sc3nc(-c4ccccc4)ccc3c2N)cc1OC	D1 ag 57
COc1ccc(OC)c(-c2cc(C(=O)Nc3sc4c(c3C#N)CCC(C)C4)c3ccccc3n2)c1 (centres undefined)	D1 antagonist -47.3
CC1(C)Cc2c(ccc3ccccc23)/C(=C/C#N)N1	DRD3 antagonist active
Cc1cc(CNC(=O)COc2ccc(F)cc2)c2ccccc2n1	none
Cc1cc(NC(=O)CN2CCN(c3ccccn3)CC2)ccc1Br	D3 ag 47
Cc1ccc(OCCSc2nc3ccc(NC(=O)c4ccc(F)cc4)cc3s2)cc1	none (no result: DRD3 antagonist)
CC(OC(=O)CNC(=O)c1ccc(F)cc1)C(=O)Nc1ccc(S(=O)(=O)N2CCOCC2)cc1 (centres undefined)	none
CC(C)(C)c1ccc(OC(=O)c2cccnc2)cc1	D1 ag 42.3
CCCCC(=O)Nc1nc2c(OC)cc([N+](=O)[O-])cc2s1	D1 antagonist -34
O=C(CCN1CCc2ccccc21)c1ccc2c(c1)OCCO2	DRD3 antagonist inconclusive
CCCCn1c(N)c(N(CC(C)C)C(=O)c2ccc(C)c(S(=O)(=O)N3CCCCC3)c2)c(=O)[nH]c1=O	none
CCOC(=O)C1CCN(Cc2ccc(F)c(Br)c2)CC1	DRD3 antagonist -78
O=C(CNC(=O)C(c1ccccc1)c1ccccc1)N/N=C\c1cccc(O)c1	D1 ag 51.5
Cc1ccc(/C(N)=N/OC(=O)Cc2cccs2)cc1	none
COc1cccc(OCc2nc3ccccc3n2Cc2ccccc2C)c1	D1 ag 39.9 (no result: DRD3 antagonist)
CN(C)CCCN(C(=O)c1ccc(C(=O)c2ccccc2)cc1)c1nc2ccc(F)cc2s1	D1 antagonist -32.9, D1 ag 69.7, DRD3 antagonist inconclusive
CCN1CCN(c2csc3ccc(F)cc3c2=O)CC1	none (no result: DRD3 antagonist)
Cc1nc2c(-c3ccccc3)c(C)nn2c(C)c1CCC(=O)NCc1ccc(Cl)cc1	none (no result: DRD3 antagonist)
CC(C)CCC(CCNCc1ccccn1)c1ccc2c(c1)OCO2 (centres undefined)	D1 ag 30.3
Cc1cc(Br)cn2c(Cc3ccccc3)c(-c3cccc(Br)c3)nc12	DRD3 antagonist -50.7 (no result: D1 PAM, D1 antagonist, D1 ag)
CC(C)Oc1cc(F)ccc1-c1cc(C(=O)NC2CCCCC2)[nH]n1	DRD3 antagonist inconclusive (no result: D1 PAM, D1 antagonist, D1 ag)
COc1ccc(S(=O)(=O)Nc2ccc3c(c2)C(=O)N([C@H](C)CO)C[C@H](C)[C@@H](CN(C)Cc2ccncc2)OCCCC[C@@H](C)O3)cc1	none (no result: D1 PAM, D1 antagonist, D1 ag)
C[C@H](NC(=O)c1nc[nH]c1C(=O)NCCCCCNC(=O)OC(C)(C)C)C(=O)OCc1ccccc1	D1 antagonist -39, D3 ag 65
Fc1cccc(Cc2c(-c3ccccc3)nc3c(Cl)cc(C(F)(F)F)cn23)c1	D3 ag 62 (no result: D1 PAM, D1 antagonist, D1 ag)
CC1(C)CC(=O)C2=C(C1)N=C1SCCC(=O)N1C2c1ccccc1 (centres undefined)	DRD3 antagonist -53
COc1ccc(NS(=O)(=O)c2ccc(-c3cnc(C4CC4)o3)cc2)cc1OC	D1 antagonist -30.8
COc1ccccc1NC(=O)c1cc2c(=O)n(Cc3cccs3)ccc2nc1C	D1 antagonist -40 (no result: DRD3 antagonist)
C[C@H](CCC(=O)O)[C@H]1CC[C@H]2[C@@H]3CC[C@@H]4C[C@H](O)CC[C@]4(C)[C@H]3C[C@H](O)[C@]12C	none (no result: D1 PAM, D1 antagonist, D1 ag)
COc1ccc(CCNC(=S)NC(=O)c2ccc(Br)cc2)cc1OC	none
COc1ccc(NC(=O)CCC(=O)OCC(=O)c2ccc(Oc3ccc([N+](=O)[O-])cc3)cc2)cc1	none
CC(=O)Oc1ccc(-c2cc3ccc(OC(C)=O)cc3oc2=O)cc1	none (no result: D1 PAM, D1 antagonist, D1 ag)
CCOc1ccccc1CNC(=O)Cn1cc2c(n1)-c1c(oc(C(=O)N3CCCC3)c1C)CC2	none (no result: DRD3 antagonist)
CCN(CCCNC(=O)c1cc2c(=O)[nH]c3ccc(C)cc3c2s1)Cc1ccccc1	none (no result: DRD3 antagonist)
Cc1ccccc1OCCn1c(=N)n(C(C)C)c2ccccc21	D1 ag 43 (no result: DRD3 antagonist)
COc1ccccc1OCCCCN1CCN(c2ccccc2OC)CC1	DRD3 antagonist -80.5
C=CCn1c(COc2ccc(OC)cc2)nc2ccccc21	D1 antagonist -34.8
N=c1c2c(-c3ccccc3)c(-c3ccccc3)n(Cc3ccccc3)c2ncn1CCCn1ccnc1	D1 ag 118.5
CCOC(=O)/C(=C/C1=CC(=C/N(C)C)/C(=O)O1)C(C)=O	D3 ag 30
Cc1ccc(C)c2c(N)c3c(nc12)CCCCC3 (tested in a mixture with another compound)	none
C(=C\c1nccc2c1[nH]c1ccccc12)/c1ccccc1	D1 antagonist -37
CC(CN1CCCC1)C(=O)NN (centres undefined)	none
O=C(/C=C/[C@H]1O[C@@H](n2ccc(=O)[nH]c2=O)[C@H](O)[C@@H]1O)NCc1ccco1	none (no result: D1 PAM, D1 antagonist, D1 ag)
Cn1c(SCc2ccccn2)nnc1-c1ccccc1	none
CCc1ccc(NC(=O)CCc2nc3ccccc3[nH]2)cc1	none
CCc1ccc(NC(=O)CN2C(=O)C(=O)c3ccccc32)cc1	none (no result: DRD3 antagonist)
CCCS(=O)(=O)c1nc(S(=O)(=O)c2ccc(C)cc2)c(N2CCN(CC)CC2)s1	DRD3 antagonist -109
CC1(C(=O)NCc2ccccc2)CSCC(=O)N1CCc1c[nH]c2ccccc12 (centres undefined)	none (no result: D1 PAM, D1 antagonist, D1 ag)
CCCOC(=O)c1ccc(NC(=O)CSC2=Nc3ccccc3C3CC=NN23)cc1 (centres undefined)	none
CC1CCCN(CCCNC(=O)c2cc3c(s2)-c2ccccc2OC3)C1 (centres undefined)	DRD3 antagonist inconclusive
O=C(NC1CCCC1)c1cc(=O)[nH]c2ccccc12	D3 ag 33
CCN1C(=O)c2cccc3c(S(=O)(=O)N4CCCC4C(=O)O)ccc1c23 (centres undefined)	none
CC(CCc1ccc(O)cc1)N(C)CCc1ccccc1 (centres undefined)	D1 antagonist -52, DRD3 antagonist inconclusive
CC(C)(C)C(=O)OC/C(N)=N/OC(=O)c1ccc(Cl)cc1	D1 antagonist -43
Cc1cc(NC(=O)c2c(F)cccc2F)n(-c2nc3ccccc3[nH]2)n1	D3 ag 37.3, DRD3 antagonist -96.0
Cc1cc(OCC(=O)N2CCN(c3ccccn3)CC2)c(C)cc1Br	none
O=C1OC(c2ccccc2)=NC12CC2c1ccc(Cl)cc1 (centres undefined)	DRD3 antagonist -72.8
CC(C)CN1CN(Cc2ccccc2)CNC1=S	D1 antagonist -31.1
COc1ccc(C2NC(=S)NC(C)=C2C(=O)c2ccccc2)cc1OC (centres undefined)	none
